High-throughput results: PubChem, National Center for Advancing Translational Sciences (NCATS)
Shown are actives, neighbours in structure and some others; about 19% of the full set was active somewhere.
TDP1 cell noCPT: qHTS for Inhibitors of human tyrosyl-DNA phosphodiesterase 1 (TDP1): qHTS in cells in absence of CPT; DT40 Tdp1-/- hTDP1 cells, no CPT, ATP luminescence, 48 h; Potency, µM (doses to about 46.2 µM), most hits filed as inhibitors; hit rate 15% among 420,000; AID 686978, 2013; further: nearly all actives have a fitted effect of over 55% in size
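No-CPT arm: Tdp1-/-;hTDP1 DT40 cells (400/well) plus compounds, incubated ≥48 hr at 37 °C. Readout CellTiter-Glo luminescence.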
BCR signal inh: qHTS Assay to Find Inhibitors of Chronic Active B-Cell Receptor Signaling | ABC-DLBCL IkBa-CBG/CBR reporter, luminescence ratio, 4 h | Potency, µM (series often up to 46.1 µM), most hits filed as inhibitors | hit rate 0.05% among 340,000; active means well fitted inhibition curve with a large enough effect in the signal ratio, with a control signal flat, not every such curve was filed as active; inconclusive means small, poorly fitted or top-dose-only effect, or effect the other way, or a change in a side signal; the % refers to the signal ratio
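Concentration-response series (up to 46 uM) were applied to TMD8 dual-reporter cells for 4 h at 37C with doxycycline. Green/red ratio, after filter-overlap correction, defined %Activity; red signal alone was normalised to basal cells and zero luminescence.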
TDP1 cell CPT: qHTS for Inhibitors of human tyrosyl-DNA phosphodiesterase 1 (TDP1): qHTS in cells in presence of CPT; Potency, µM (titrated, usually from 46.2 µM), actives largely listed as inhibitors; chicken DT40 Tdp1-/-;hTDP1 cells + 20 nM CPT, ATP luminescence, 48 h; hit rate 12% among 420,000; AID 686979, 2013; further: nearly all actives have a fitted effect of over 55% in size
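Cell growth measured by CellTiter-Glo luminescence after a minimum 48 h, 37 C compound exposure with 20 nM CPT in Tdp1-knockout DT40 cells stably expressing hTDP1, seeded 400/well; qHTS titration format.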
IL1B secr inh: qHTS for Inhibitors of Inflammasome Signaling: IL-1-beta AlphaLISA Primary Screen | THP-1 LPS/ATP IL-1B secretion, AlphaLISA, 16 h; stronger effect = lower value | activity change, % at 57.5 µM | hit rate 4.7% among 360,000 | AID 743279, 2014; in the data active means activity change below about -50%; inconclusive means mostly about -30% to -49%
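THP-1 cells pretreated 1 hr with compounds (up to 57.5 uM final), then stimulated with LPS (250 ng/mL final) plus ATP (1.25 mM final); secreted IL-1B measured by AlphaLISA after 16 hr, decreased signal indicating inhibition.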
MCF10A rerep: A quantitative high throughput screen for small molecules that induce DNA re-replication in MCF 10a normal breast cells; MCF 10A DNA re-replication, Hoechst nuclear intensity, 48 h; Potency, µM (doses to about 46.1 µM), most hits filed as activators; hit rate 2.9% among 350,000; further: nearly all actives have a fitted effect of over 50% in size
SW480 rereplic: A quantitative high throughput screen for small molecules that induce DNA re-replication in SW480 colon adenocarcinoma cells; SW480 DNA re-replication, Hoechst DNA content imaging, 48 h; hit rate 1.8% among 340,000; AID 624297, 2012; Potency, µM (top dose mostly 46.1 µM), actives largely listed as activators; further: nearly all actives have a fitted effect of over 55% in size
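Hoechst fluorescence of nuclei (405 nm excitation, 500-530 nm emission) measured by plate-scanning imager after 48 hr compound exposure at 37 C; re-replication scored as increased number of nuclei with elevated intensity.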
A number is an active result; 0 = inactive; ? = inconclusive; - = not tested or not shown; ! = not active in a repeat; [ ] = another dose, or the depositor's remark. Unless noted, the call rests on the fitted dose curve; in most records, active means well fitted curve in the direction sought with a large enough effect; inconclusive means small, poorly fitted or top-dose-only effect, or another doubt; inactive means no such curve, though single readings can be large; an effect the other way counts as inactive or inconclusive.

SMILES	TDP1 cell noCPT	BCR signal inh	TDP1 cell CPT	IL1B secr inh	MCF10A rerep	SW480 rereplic
CCOc1ccc(S(=O)(=O)N2CCCCC2)cc1NC(=O)CN1C(=O)NC(C)(c2ccc(C)cc2)C1=O (configuration not stated)	16.4µM	0	23.1µM	0	?	?
CCOc1cc(N2CCOCC2)c(OCC)cc1NC(=O)c1ccc(OC)cc1	7.3µM	0	6.5µM	0	?	0
OC1(c2ccc(Br)cc2)CCN(Cc2cccc(Br)c2)CC1	?	0	21µM	0	0	0
O=C(Nc1ccc(S(=O)(=O)C(F)F)cc1)c1cccc(S(=O)(=O)N2CCOCC2)c1	15µM	0	?	?	0	0
CN(C)c1ccc(C#Cc2ccc3cc(CCO)oc(=O)c3c2)cc1	?	?	0	0	12µM	?
CC(=O)c1cccc(NC(=O)Cn2nc(C)n3cccc3c2=O)c1	16.4µM	-	0	-	-	-
O=C(O)CCN1C(=O)c2ccc(NC(=O)c3cccs3)cc2C1=O	0	0	0	0	21µM	0
CC(=O)ON(C(C)=O)S(=O)(=O)c1ccc(Cl)cc1	0	-	0	-	-	-
CCCCn1c(=N)n(CC(=O)c2ccc(Br)s2)c2ccccc21	4.1µM	?	5.2µM	-98	?	?
O=C1OC[C@H]2CCCN2C(=O)[C@@H](CC(=O)N(CCO)Cc2ccccc2)C/C=C\C[C@@H]1Cc1ccc(F)cc1	18µM	?	7.3µM	0	?	0
COc1ccc(S(=O)(=O)N(C)C[C@@H]2Oc3c(NS(C)(=O)=O)cccc3C(=O)N([C@@H](C)CO)C[C@H]2C)cc1	0	0	0	0	?	0
CCc1ccc(NC(=O)Cn2c(=O)oc3cc(S(=O)(=O)N4CCCCCC4)ccc32)cc1	9.2µM	-	11.6µM	-	-	-
CCCCCCc1cc2cc(C(=O)NCc3ccccc3)c(=N)oc2cc1O	?	0	?	0	7.3µM	?
CNc1cncc(-c2ccc(O)cc2)n1	0	-	?	0	-	-
COc1cccc(-c2cc(C(=O)O)[nH]n2)c1	0	0	0	0	0	0
O=C(CCCc1c[nH]c2ccccc12)N[C@@H](Cc1c[nH]c2ccccc12)C(=O)O	0	0	0	0	0	0
COc1ccc(C2C(C(C)=O)=C(C)N=c3s/c(=C\c4ccco4)c(=O)n32)c(OC)c1 (configuration not stated)	0	0	8.2µM	0	0	0
CN1CCC(=C2c3ccccc3Sc3ccccc32)CC1	18.4µM	-	7.31µM	?	26.6µM	?
O=C(c1ccoc1)N1CCC2(CC1)Oc1ccc(Cl)cc1C(=O)C21CC(c2cccnc2)=NO1 (configuration not stated)	0	?	0	0	0	0[9.22 µM]
Cc1ccccc1NC(=O)c1c(C)oc2ccc(O)c(CN(C)Cc3ccccc3)c12	6.5µM	-	8.2µM	-	-	-
COC(=O)c1cc2sccc2n1Cc1c(C)cc(C)cc1C	?	-	0	-	-	-
COc1cccc(-c2ccc(NC(=O)C3CCCN(Cc4cnn(C)c4C)C3)cc2)c1 (configuration not stated)	?	?	?	0	0	0
CCOC(=O)[C@H]1[C@H]2COc3ccc(OC)cc3[C@@H]2N2C(=O)CN(Cc3ccc(F)cc3)C(=O)[C@@]12C	?	0	?	0	0	0
CCOc1ccccc1CNC(=O)c1cc2oc3ccccc3c2n1C	?	?	?	0	15µM	0
Cc1ccc(Sc2ncccc2N)cc1	0	-	0	0	?	20.6µM
SMILES	TDP1 cell noCPT	BCR signal inh	TDP1 cell CPT	IL1B secr inh	MCF10A rerep	SW480 rereplic
Cc1cc(-c2cccs2)c2c(N)c(C(=O)c3ccc4c(c3)OCO4)sc2n1	?	0	0	0	15µM	1.3µM
Cc1ccc(C(Sc2ccccc2)C(Cn2cncn2)C(=O)c2ccccc2)cc1 (configuration not stated)	23.1µM	?	?	0	0	?
COC(=O)C1CCN(S(=O)(=O)c2ccc(NC(C)=O)cc2)CC1	0	0	0	0	0	0
O=C(NCCc1ccc(Cl)cc1)c1cnc2sc(N3CCOCC3)nn2c1=O	0	-	0	-	-	-
CCOC(=O)c1ccc(CN(Cc2ccc(F)cc2)S(=O)(=O)c2ccc(F)c(C(=O)Nc3cc(Cl)ccc3OC)c2)cc1	0	0	0	-	-	-
CCOc1ccccc1CNC(=O)c1ccc(NC(=O)C2=CSCCO2)cc1	23µM	0	?	0	0	0
C#CCN1C(=O)C(O)(CC(=O)/C=C/C=C/c2ccccc2)c2ccccc21 (configuration not stated)	23µM	0	?	0	?	?
CO/N=C(/C(=O)N[C@@H]1C(=O)N2C(C(=O)O)=C(COC(N)=O)CS[C@H]12)c1ccco1	0	-	?	-	?	0
O=C(COC(=O)c1ccc(F)cc1F)NC(=O)Nc1ccc2c(c1)OCCO2	0	?	0	0	0	0
Cc1ccc(-c2n[nH]c(=O)c3ccccc23)cc1S(=O)(=O)Nc1ccccc1	23.1µM	?	?	0	?	0
CC1=NN(CCc2ccccn2)C(=O)CC1	0	-	0	0	0	0
COc1ccc(/C=N/NC(=O)C2COc3ccccc3O2)cc1OC (configuration not stated)	0	0	0	0	0	0
CCOc1cc(/C=C2\COc3ccccc3C2=O)ccc1OCC(=O)N(C)C	10.3µM	?	?	-97.8	14.6µM	14.6µM
Clc1cccc(Cl)c1CSc1nnc(CN2CCOCC2)n1-c1ccccc1	?	0	16.4µM	0	?	0
CC1CCN(Cc2c(C(=O)N3CCc4ccccc4C3)nc3ccc(Cl)cn23)CC1	?	0	20.6µM	0	0	0
COc1ccc(C(N)c2csc(Nc3cc(Oc4ccccc4)ncn3)n2)cc1 (configuration not stated)	23µM	-	23µM	-85	-	-
CCSc1nnc2c(n1)OC(c1sccc1C)N(C(C)=O)c1ccccc1-2 (configuration not stated)	13µM	-	?	-	-	-
CCC(=O)N1CCc2cc(CNS(=O)(=O)c3cc(OC)ccc3OC)ccc21	0	-	0	-	-	-
O=C(NC(=S)Nc1ccccc1N1CCCC1)c1ccc(F)cc1	?	?	?	0	?	0
